Experimental data reported in PubChem BioAssay (NCI).
The panel holds about 83,000 compounds, 20% with a hit somewhere; the sample as a whole holds those more often.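 Plates (96-well) were seeded with cells, treated with compound at one concentration, and incubated for 48 hours before percent growth was determined.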 Active and inactive are the calls of the source. How the source made its calls: active means growth percent below 10; inactive means the rest.

What follows are compounds tested on BT-549 breast (assay: NCI-60 one-dose screen, 48 h (100 = growth as untreated, 0 = no growth, -100 = all killed)). Conditions: 10 µM.

Question: `CCOc1ccc(Nc2nc3ccccc3nc2Nc2ccc(OCC)cc2)cc1` was tested. Which growth did it give?
Answer: Its growth is 70.7% (inactive).

Question: How did the growth turn out when `O=c1cc(-c2ccccc2)oc2cc(OCCCCNCc3ccccc3)cc(O)c12` was run?
Answer: Its growth is 78.5% (inactive).

Question: `Cc1ccc(C(C)C)cc1NC(=O)c1ccccc1N(C)C` was tested. Which growth did it give?
Answer: Its growth is 102% (inactive).

Question: For `CCCCSc1nc(Nc2ccc(/C(C)=N/NC(N)=S)cc2)c(C#N)c(-c2ccc(F)cc2)n1`, which growth is on record?
Answer: Its growth is 31.5% (inactive).

Question: `O=C(c1ccc(Cl)cc1)C1[C@H](c2ccccc2Br)[C@@H](c2ccccc2)NC12C(=O)Nc1ccccc12` (some centres undefined) was tested. Which growth did it give?
Answer: The growth was 48% (inactive).

Question: With `CC(=O)c1ccc(NC(=O)NCn2c(=O)[nH]c3ccccc3c2=O)cc1` as the compound, how does the growth read?
Answer: The growth was 159% (inactive).

Question: With `[2H]C([2H])([2H])Oc1ccc2ncc(C#Cc3cncc(C(=O)Nc4ccc(CN5CCN(C)CC5)c(C(F)(F)F)c4)c3)n2n1` as the compound, how does the growth read?
Answer: The growth was -57.5% (active).

Question: With `O=C1Nc2cc(Cl)ccc2/C1=C/c1ccc(OCc2ccc(Br)cc2F)cc1` as the compound, how does the growth read?
Answer: The growth was -18.7% (active).

Question: With `CCCCCCCCCCCCCCCCCCCC(=O)NCCc1c[nH]c2ccc(OC(=O)CCCC(=O)OCCOOCCOOCCOOCCOOCCOOCCOOCCOOCCOOCCOOCCOOCCOOCCOC)cc12` as the compound, how does the growth read?
Answer: The growth was -20.2% (active).

Question: `C[C@H]1[C@H](C)CC[C@]2(COC(=O)CCC(=O)NCC#CCN3CCNCC3)CC[C@]3(C)C(=CC[C@@H]4[C@@]5(C)CCCNC(C)(C)[C@@H]5CC[C@]43C)[C@H]12` was tested. Which growth did it give?
Answer: Its growth is 55.4% (inactive).

Question: For `COc1ccc2nc(Cl)c(-c3cc(-c4ccccc4)nc(N)n3)cc2c1`, which growth is on record?
Answer: Its growth is -11.1% (active).

Question: With `CN1CCN(c2ccc(Nc3nc(NCCCNC(=O)c4ccccc4)c4sccc4n3)cc2)CC1` as the compound, how does the growth read?
Answer: Its growth is 138% (inactive).

Question: How did the growth turn out when `C=C1CC[C@H](C(=C)C)[C@H]2C=C(C)C(=O)C3=C(C(=O)[C@@](C)(O)C3)[C@H]12` was run?
Answer: The growth was -43.7% (active).

Question: `COc1ccc(N(C)c2cc(C#N)nc3ccccc23)cc1N` was tested. Which growth did it give?
Answer: The growth was 94.1% (inactive).

Question: `COc1ccc(C(C)=C(c2ccc(OCCCN(C)C)cc2)c2ccc(OCCCN(C)C)cc2)cc1` was tested. Which growth did it give?
Answer: Its growth is -78.4% (active).

Question: Which growth does the source give for `CC1(c2ccccc2)NC(=O)N(CC(=O)Nc2ccc(C(=O)/C=C/c3ccc(Cl)cc3)cc2)C1=O` (centres undefined) here?
Answer: The growth was 1.57% (active).

Question: How did the growth turn out when `NC(=Nc1ccc(OCCCCCCCCn2ccnn2)cc1)c1ccccc1` was run?
Answer: Its growth is 56.6% (inactive).

Question: For `COC[C@@H](CC(C)C)N=C1N/C(=C\c2ccc3ncsc3c2)C(=O)N1C`, which growth is on record?
Answer: Its growth is 7.17% (active).

Question: How did the growth turn out when `O=C(CSc1ccc(-c2ccc(Cl)cc2)nn1)Nc1ccc(Cl)c(C(F)(F)F)c1` was run?
Answer: The growth was 74.6% (inactive).

Question: With `Cc1ccc(NC(=O)NCn2c(=O)[nH]c3ccccc3c2=O)cc1` as the compound, how does the growth read?
Answer: The growth was 115% (inactive).

Question: Which growth does the source give for `Cc1cc(C)cc(Oc2cccc(-c3c(C)nnn3C3CCN(CCN(C)C)CC3)n2)c1` here?
Answer: The growth was 9.68% (active).

Question: With `O=C(Nc1ccc(OCC(=O)c2ccccc2)cc1)Nc1ccc(Cl)c(C(F)(F)F)c1` as the compound, how does the growth read?
Answer: The growth was 33.7% (inactive).

Question: How did the growth turn out when `CCOC(=O)c1c(CSc2ccccc2)n(C)c2cc(CN(C)C)c(O)c(CN(C)C)c12` was run?
Answer: Its growth is 63.7% (inactive).

Question: How did the growth turn out when `Cc1ccc(-c2cc(-c3cc4ccccc4nc3Cl)[nH]c(=O)n2)cc1` was run?
Answer: The growth was -76.8% (active).

Question: `O=C(CS(=O)(=O)c1oc(-c2ccc(Cl)cc2)nc1S(=O)(=O)c1ccc(Cl)cc1)N1CCOCC1` was tested. Which growth did it give?
Answer: The growth was 52.4% (inactive).

Question: `COc1ccc(C=CC(=O)c2ccc(-n3c(C)nc4c(cnn4-c4ccccc4)c3=O)cc2)cc1` was tested. Which growth did it give?
Answer: The growth was 45% (inactive).

Question: For `O=C1Nc2ccc(Cl)cc2/C1=C/c1cccc(OCc2ccccc2)c1`, which growth is on record?
Answer: The growth was 41.9% (inactive).

Question: With `CN(C)c1ccc(/C=C/C(=O)c2ccc(NC(=O)CN3C(=O)NC(C)(c4ccccc4)C3=O)cc2)cc1` (centres undefined) as the compound, how does the growth read?
Answer: Its growth is 49.6% (inactive).

Question: For `COc1cccc(C(N)=Nc2ccc(OCCCCCCn3cncn3)cc2)c1`, which growth is on record?
Answer: The growth was 20.5% (inactive).

Question: For `CN1CCN(Cc2ccc(C(=O)Nc3cccc(Nc4ccc5cc(O)ccc5n4)c3)cc2C(F)(F)F)CC1`, which growth is on record?
Answer: The growth was 78.1% (inactive).

Question: How did the growth turn out when `Nc1nnc(-c2c[nH]c3ccc(F)cc23)c(-c2c[nH]c3ncccc23)n1` was run?
Answer: The growth was 46.7% (inactive).

Question: How did the growth turn out when `C/C(=C\CC/C=C(\C)CC/C=C(\C)CC[C@@H](O)C(C)(C)O)CC/C=C(\C)CC[C@@H](O)C(C)(C)O` was run?
Answer: The growth was 8.56% (active).

Question: For `Cc1ccc(-c2ccc(SCC(=O)Nc3ccc(Cl)c(C(F)(F)F)c3)nn2)cc1`, which growth is on record?
Answer: Its growth is 25.4% (inactive).

Question: `CN1CCN(c2ccc(Nc3nc(NCCCNC(=O)c4ccc(F)cc4)c4sccc4n3)cc2)CC1` was tested. Which growth did it give?
Answer: Its growth is 108% (inactive).

Question: How did the growth turn out when `C#Cc1ccc(S(=O)(=O)Nc2cccc(-c3csc(NC(C)=O)n3)c2)cc1` was run?
Answer: The growth was 55.7% (inactive).

The compounds below were run on MDA-MB-435 melanoma in the same assay as above. Conditions: 10 µM.

Question: How did the growth turn out when `CCOc1ccc(Nc2nc3ccccc3nc2Nc2ccc(OCC)cc2)cc1` was run?
Answer: Its growth is 52.9% (inactive).

Question: How did the growth turn out when `O=c1cc(-c2ccccc2)oc2cc(OCCCCNCc3ccccc3)cc(O)c12` was run?
Answer: Its growth is -31.5% (active).

Question: How did the growth turn out when `Cc1ccc(C(C)C)cc1NC(=O)c1ccccc1N(C)C` was run?
Answer: Its growth is 95% (inactive).

Question: Which growth does the source give for `CCCCSc1nc(Nc2ccc(/C(C)=N/NC(N)=S)cc2)c(C#N)c(-c2ccc(F)cc2)n1` here?
Answer: The growth was 78.6% (inactive).

Question: How did the growth turn out when `CC(=O)c1ccc(NC(=O)NCn2c(=O)[nH]c3ccccc3c2=O)cc1` was run?
Answer: Its growth is 99.6% (inactive).

Question: Which growth does the source give for `[2H]C([2H])([2H])Oc1ccc2ncc(C#Cc3cncc(C(=O)Nc4ccc(CN5CCN(C)CC5)c(C(F)(F)F)c4)c3)n2n1` here?
Answer: The growth was -67.2% (active).

Question: `O=C1Nc2cc(Cl)ccc2/C1=C/c1ccc(OCc2ccc(Br)cc2F)cc1` was tested. Which growth did it give?
Answer: Its growth is -27.5% (active).

Question: `CCCCCCCCCCCCCCCCCCCC(=O)NCCc1c[nH]c2ccc(OC(=O)CCCC(=O)OCCOOCCOOCCOOCCOOCCOOCCOOCCOOCCOOCCOOCCOOCCOOCCOC)cc12` was tested. Which growth did it give?
Answer: The growth was 82.7% (inactive).

Question: For `C[C@H]1[C@H](C)CC[C@]2(COC(=O)CCC(=O)NCC#CCN3CCNCC3)CC[C@]3(C)C(=CC[C@@H]4[C@@]5(C)CCCNC(C)(C)[C@@H]5CC[C@]43C)[C@H]12`, which growth is on record?
Answer: Its growth is 32.4% (inactive).

Question: With `COc1ccc2nc(Cl)c(-c3cc(-c4ccccc4)nc(N)n3)cc2c1` as the compound, how does the growth read?
Answer: The growth was 45.5% (inactive).

Question: For `COc1ccc(CN2[C@H](C(=O)NCCCCCCC(=O)NO)Cc3c([nH]c4ccccc34)[C@H]2C2CC2)cc1`, which growth is on record?
Answer: Its growth is -49.1% (active).

Question: How did the growth turn out when `CN1CCN(c2ccc(Nc3nc(NCCCNC(=O)c4ccccc4)c4sccc4n3)cc2)CC1` was run?
Answer: The growth was 64.4% (inactive).

Question: With `C=C1CC[C@H](C(=C)C)[C@H]2C=C(C)C(=O)C3=C(C(=O)[C@@](C)(O)C3)[C@H]12` as the compound, how does the growth read?
Answer: The growth was -58% (active).

Question: `COc1ccc(N(C)c2cc(C#N)nc3ccccc23)cc1N` was tested. Which growth did it give?
Answer: Its growth is -22.4% (active).

Question: For `COc1ccc(C(C)=C(c2ccc(OCCCN(C)C)cc2)c2ccc(OCCCN(C)C)cc2)cc1`, which growth is on record?
Answer: Its growth is -99.9% (active).

Question: For `CC1(c2ccccc2)NC(=O)N(CC(=O)Nc2ccc(C(=O)/C=C/c3ccc(Cl)cc3)cc2)C1=O` (centres undefined), which growth is on record?
Answer: Its growth is -76.4% (active).

Question: With `COC[C@@H](CC(C)C)N=C1N/C(=C\c2ccc3ncsc3c2)C(=O)N1C` as the compound, how does the growth read?
Answer: Its growth is 22.1% (inactive).

Question: Which growth does the source give for `O=C(CSc1ccc(-c2ccc(Cl)cc2)nn1)Nc1ccc(Cl)c(C(F)(F)F)c1` here?
Answer: The growth was 0.967% (active).

Question: With `Cc1ccc(NC(=O)NCn2c(=O)[nH]c3ccccc3c2=O)cc1` as the compound, how does the growth read?
Answer: Its growth is 86.3% (inactive).

Question: With `Cc1cc(C)cc(Oc2cccc(-c3c(C)nnn3C3CCN(CCN(C)C)CC3)n2)c1` as the compound, how does the growth read?
Answer: The growth was 20.7% (inactive).

Question: How did the growth turn out when `CC(=O)NCC1=C(C)C=C2C(=O)[C@](C)(O)C3(CC3)C(C)=C21` was run?
Answer: The growth was -80% (active).

Question: `O=C(Nc1ccc(OCC(=O)c2ccccc2)cc1)Nc1ccc(Cl)c(C(F)(F)F)c1` was tested. Which growth did it give?
Answer: Its growth is -25.4% (active).

Question: Which growth does the source give for `CCOC(=O)c1c(CSc2ccccc2)n(C)c2cc(CN(C)C)c(O)c(CN(C)C)c12` here?
Answer: Its growth is 54% (inactive).

Question: Which growth does the source give for `Cc1ccc(-c2cc(-c3cc4ccccc4nc3Cl)[nH]c(=O)n2)cc1` here?
Answer: The growth was 19.1% (inactive).

Question: How did the growth turn out when `COc1ccc([C@H]2C(C(=O)c3ccc(Cl)cc3)C3(N[C@@H]2c2ccccc2)C(=O)Nc2ccc(Br)cc23)cc1` (some centres undefined) was run?
Answer: The growth was -36.6% (active).

Question: How did the growth turn out when `O=C(CS(=O)(=O)c1oc(-c2ccc(Cl)cc2)nc1S(=O)(=O)c1ccc(Cl)cc1)N1CCOCC1` was run?
Answer: Its growth is 47% (inactive).

Question: How did the growth turn out when `O=C1Nc2ccc(Cl)cc2/C1=C/c1cccc(OCc2ccccc2)c1` was run?
Answer: Its growth is 35.4% (inactive).

Question: With `CN(C)c1ccc(/C=C/C(=O)c2ccc(NC(=O)CN3C(=O)NC(C)(c4ccccc4)C3=O)cc2)cc1` (centres undefined) as the compound, how does the growth read?
Answer: The growth was 34% (inactive).

Question: `CN1CCN(Cc2ccc(C(=O)Nc3cccc(Nc4ccc5cc(O)ccc5n4)c3)cc2C(F)(F)F)CC1` was tested. Which growth did it give?
Answer: Its growth is -85.5% (active).

Question: `Nc1nnc(-c2c[nH]c3ccc(F)cc23)c(-c2c[nH]c3ncccc23)n1` was tested. Which growth did it give?
Answer: The growth was 60.9% (inactive).

Question: With `C/C(=C\CC/C=C(\C)CC/C=C(\C)CC[C@@H](O)C(C)(C)O)CC/C=C(\C)CC[C@@H](O)C(C)(C)O` as the compound, how does the growth read?
Answer: Its growth is 39.5% (inactive).

Question: For `Cc1ccc(-c2ccc(SCC(=O)Nc3ccc(Cl)c(C(F)(F)F)c3)nn2)cc1`, which growth is on record?
Answer: The growth was -18.8% (active).

Question: For `CN1CCN(c2ccc(Nc3nc(NCCCNC(=O)c4ccc(F)cc4)c4sccc4n3)cc2)CC1`, which growth is on record?
Answer: Its growth is 51.1% (inactive).

Question: How did the growth turn out when `C#Cc1ccc(S(=O)(=O)Nc2cccc(-c3csc(NC(C)=O)n3)c2)cc1` was run?
Answer: The growth was 51.5% (inactive).
